Sampled rows, rich in hits. Any-hit rate of the full collection: about 3.6%.
FAS-TE inh = inhibitors of human fatty acid synthase thioesterase domain. P49327. recombinant FAS-TE, OMFH fluorogenic substrate, fluorescence endpoint. inhibition, % at 15 µM. hit rate 0.67% among 360,000;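 active = compounds whose normalised, plate-corrected inhibition of enzyme fluorescence in the single-dose primary screen is 50% or more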;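 also: 0% = DMSO with enzyme and 100% = substrate without enzyme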
NadD block = blocks S. aureus nicotinate mononucleotide adenylyltransferase | purified NadD enzyme, colorimetric absorbance read-out | inhibition, % at 20 µM | hit rate 0.78% among 360,000; in the data active = inhibition above about 26%
CendR NRP1 mod = alters CendR peptide binding to human NRP-1. O14786. FAM-RPARPAR peptide binding to NRP-1, fluorescence polarization. inhibition, % at 25 µM. hit rate 0.85% among 360,000;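 active = inhibition or corrected inhibition above about 18%, plus a signal ratio from 0.5 to 1.5, limit read from the data, passing the limit was not always enough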
CRFBP-R2 block = CRF-BP/CRF-R2 complex antagonism; AID 588475; HEK293 CRF-R2/CRF-BP, CRF-induced calcium fluorescence; hit rate 0.59% among 350,000; inhibition, % at 11.8 µM;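 active = inhibition of the ligand-induced calcium signal above about 50% at the single tested concentration, limit read from the data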
Myeloid diff MLP = compounds promoting myeloid differentiation; ER-HoxA9 myeloid progenitors, lysozyme-GFP differentiation, flow cytometry; calls only at 10 µM; hit rate 1% among 360,000;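 active = normalized GFP-positive differentiation at or above the plate's own cutoff, the solvent-only control mean plus 3 SD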;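 also: cells exposed to compound for four days before flow analysis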
Active calls of the source: *.

How did Cc1cc(C=O)c(C)n1-c1ccc(N2CCCCC2)c([N+](=O)[O-])c1 do in these assays?
FAS-TE inh: -18; NadD block: 2; CendR NRP1 mod: 41*; CRFBP-R2 block: 3; Myeloid diff MLP: inactive

What do the screens show for `Cc1ccc(-c2nnn(CC(=O)N(CC(=O)NC3CCCCC3)c3ccc(F)c(Cl)c3)n2)o1`?
FAS-TE inh: 20; NadD block: -1; CendR NRP1 mod: 29*; CRFBP-R2 block: 30; Myeloid diff MLP: inactive

How did CCN(CC)c1nc(C=Cc2ccc(N(C)C)cc2)c2nccnc2n1 do in these assays?
FAS-TE inh: -40; NadD block: -5; CendR NRP1 mod: 102; CRFBP-R2 block: -211; Myeloid diff MLP: active

Results for CC(=O)c1c(N2CCOCC2)nc(=S)n(-c2ccccc2)c1C ?
FAS-TE inh: -9; NadD block: 3; CendR NRP1 mod: 4; CRFBP-R2 block: 12; Myeloid diff MLP: inactive

How did Cn1c(SCC(=O)Nc2ccc(C(=O)O)cc2)nc2scc(-c3ccccc3Cl)c2c1=O do in these assays?
FAS-TE inh: -2; NadD block: 6; CendR NRP1 mod: -14; CRFBP-R2 block: -8; Myeloid diff MLP: inactive

What do the screens show for `Cc1cc(C)nc(NS(=O)(=O)c2ccc(NC(=O)CN3C(=O)C4CC=CCC4C3=O)cc2)n1` (stereo not drawn)?
FAS-TE inh: -8; NadD block: 3; CendR NRP1 mod: -11; CRFBP-R2 block: 6; Myeloid diff MLP: inactive

Results for CCCCN(C)CCN1C(=O)C2C(C(=O)Nc3ccc(C)cc3)C3C=CC2(O3)C1C(=O)NC1CCCCC1 (stereo not drawn) ?
FAS-TE inh: -6; NadD block: -5; CendR NRP1 mod: 9; CRFBP-R2 block: -12; Myeloid diff MLP: inactive

How did COc1ccccc1N(C(=O)c1ccco1)C(C(=O)NC1CCCCC1)c1cc(OC)c(OC)c(OC)c1 (stereo not drawn) do in these assays?
FAS-TE inh: -1; NadD block: 5; CendR NRP1 mod: 26*; CRFBP-R2 block: -12; Myeloid diff MLP: inactive

Results for O=C(NCC1CCCN1S(=O)(=O)c1ccccc1)C(=O)NC1CC1 (stereo not drawn) ?
FAS-TE inh: -5; NadD block: -5; CendR NRP1 mod: 3; CRFBP-R2 block: 5; Myeloid diff MLP: inactive

Results for O=C(O)c1ccc(NC(=S)Nc2ccc(S(=O)(=O)Nc3ccccn3)cc2)cc1 ?
FAS-TE inh: -5; NadD block: 4; CendR NRP1 mod: 1; CRFBP-R2 block: -18; Myeloid diff MLP: inactive

How did CCCCCCCc1nc2sc3c(c2c(=O)n1N)CC(C)(C)OC3 do in these assays?
FAS-TE inh: -2; NadD block: -1; CendR NRP1 mod: 3; CRFBP-R2 block: 9; Myeloid diff MLP: inactive

Results for COC(=O)[C@]1(C)N[C@H](CN(C)S(=O)(=O)c2ccc(C)cc2)[C@@H]2C(=O)N(C)C(=O)[C@@H]21 ?
FAS-TE inh: -12; NadD block: -1; CendR NRP1 mod: -13; CRFBP-R2 block: -5; Myeloid diff MLP: inactive

What do the screens show for `CCOC(=O)N1CCN(C(=O)C(CC(C)C)NS(=O)(=O)c2ccc(C)cc2)CC1` (stereo not drawn)?
FAS-TE inh: -4; NadD block: 1; CendR NRP1 mod: 22*; CRFBP-R2 block: 1; Myeloid diff MLP: inactive

Results for O=C(NCCN1CCCCCC1)C1CCN(S(=O)(=O)N2CCOCC2)CC1 ?
FAS-TE inh: -3; NadD block: -4; CendR NRP1 mod: 23*; CRFBP-R2 block: 4; Myeloid diff MLP: inactive

What do the screens show for `Cc1cc(C(=O)OCC(=O)Nc2cccc(S(=O)(=O)N(C)C)c2)c2ccccc2n1`?
FAS-TE inh: 2; NadD block: -5; CendR NRP1 mod: -1; CRFBP-R2 block: -22; Myeloid diff MLP: inactive

What do the screens show for `COc1ccc(N/C=C/C(=O)c2ccccc2)cc1`?
FAS-TE inh: 0; NadD block: 0; CendR NRP1 mod: 8; CRFBP-R2 block: 33; Myeloid diff MLP: inactive

Results for COc1ccccc1-n1c(SCC(=O)Nc2cccc(C)c2)nc2c(c1=O)SCC2 ?
FAS-TE inh: 9; NadD block: 7; CendR NRP1 mod: -5; CRFBP-R2 block: 5; Myeloid diff MLP: active

What do the screens show for `N#CC1=C(N)n2c(s/c(=C\c3ccco3)c2=O)=C(C#N)C1c1ccco1` (stereo not drawn)?
FAS-TE inh: 4; NadD block: 50*; CendR NRP1 mod: -48; CRFBP-R2 block: -14; Myeloid diff MLP: inactive

Results for O=C(NCCN1CCC(n2c(=O)[nH]c3ccccc32)CC1)c1cccnc1Cl ?
FAS-TE inh: -11; NadD block: -2; CendR NRP1 mod: 2; Myeloid diff MLP: inactive

How did O=C(N/N=C/C=C/c1ccccc1)c1ccccn1 do in these assays?
FAS-TE inh: 0; NadD block: 2; CendR NRP1 mod: 8; CRFBP-R2 block: 3; Myeloid diff MLP: inactive

Results for CC1C(=O)Nc2ccc(S(=O)(=O)NCCc3ccc(Cl)cc3)cc2NC1=O (stereo not drawn) ?
FAS-TE inh: -2; NadD block: 6; CendR NRP1 mod: 24*; CRFBP-R2 block: 20; Myeloid diff MLP: inactive
